Experimental data from PubChem BioAssay AID2783 (National Center for Advancing Translational Sciences (NCATS), 2010).
Records with an inconclusive call do not appear. Active and inactive are the calls of the source. Calls follow the shape of the dose curve; as a rule, active = well fitted inhibition curve with a large enough effect in the polarisation, with a control signal flat (not every such curve was filed as active); inconclusive = small, poorly fitted or top-dose-only effect, or effect the other way, or a change in a side signal; inactive = no such curve, though single readings can be large or run the other way; the % refers to the polarisation. Where a SMILES comes first, the peptide text is derived from it. Bridges are numbered along the chain shown (N, C = ends). [ ]: non-standard residue; d: D form. The star is where a group is joined. ξ: configuration not given here. ξDab(CH2SO3H) = NC(CCNCS(=O)(=O)O)C(=O)O; Heptanoyl(6-Me) = CC(C)CCCCC(=O)*; Dab = NCC[CH](N)C(=O)O

The molecules below were run against Menin (Homo sapiens) (UniProt O00255) (assay: Confirmation of Inhibitors Targeting the Menin-MLL Interaction in MLL Related Leukemias: Competition With Fluorescein Labeled MLL-derived Peptide). Details: Fluorescence polarization, fluorescein-MLL peptide displacement from menin; series mostly up to 100 µM.
Menin (Homo sapiens), sequence (O00255 whole entry, looked up): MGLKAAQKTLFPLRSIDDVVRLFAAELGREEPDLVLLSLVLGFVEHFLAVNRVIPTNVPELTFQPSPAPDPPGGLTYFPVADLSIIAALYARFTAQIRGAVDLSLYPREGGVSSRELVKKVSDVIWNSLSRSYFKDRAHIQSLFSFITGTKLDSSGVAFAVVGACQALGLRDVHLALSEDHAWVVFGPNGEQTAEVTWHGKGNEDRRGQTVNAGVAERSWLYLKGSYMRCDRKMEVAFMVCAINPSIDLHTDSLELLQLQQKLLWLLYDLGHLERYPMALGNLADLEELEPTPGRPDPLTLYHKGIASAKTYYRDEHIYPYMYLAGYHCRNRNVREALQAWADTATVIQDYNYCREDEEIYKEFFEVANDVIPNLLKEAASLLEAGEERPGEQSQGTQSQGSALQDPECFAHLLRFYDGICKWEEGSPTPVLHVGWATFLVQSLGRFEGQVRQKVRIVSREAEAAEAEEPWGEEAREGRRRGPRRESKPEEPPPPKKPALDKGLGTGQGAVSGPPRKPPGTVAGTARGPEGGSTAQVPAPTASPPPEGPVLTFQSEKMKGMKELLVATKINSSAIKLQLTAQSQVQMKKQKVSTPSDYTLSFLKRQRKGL

outcome, inactive:
CCCOc1ccc(C(=O)N2CCN(Cc3ccc4c(c3)OCO4)CC2)cc1
O=c1oc2c(O)c(O)cc3c(=O)oc4c(O)c(O)cc1c4c23
C[C@@H]1CN(C(=O)c2nc3ccc(Cl)cn3c2CNCC[C@@H]2C[C@@H]3C=C[C@H]2C3)C[C@H](C)O1
OC(c1ccccn1)(c1ccccn1)c1ccccn1
COc1ccc(NC(=O)N2CC[C@@]3(CCCN(C(=O)c4csnn4)C3)C2)cc1
CCOc1ccc(CCNC(=O)C(C)N2C(=O)CC(C)(C)Sc3ccccc32)cc1 (centres undefined)
CCCN(CCC)CCCNC(=S)Nc1ccc2nc(N3CCCC3)cc(C)c2c1
Cc1cc(C)c2c(=O)cc(C(=O)NCc3ccccc3)oc2c1
O=C1NC(=S)N/C1=C/c1ccc2ccccc2c1
CN(C)CCc1c[nH]c2ccc(CC3COC(=O)N3)cc12 (centres undefined)
CCN1C(=O)c2ccccc2S(=O)(=O)c2ccc(C(=O)NCCCN(CC(C)C)CC(C)C)cc21
CCOc1ccc(NC(=O)c2cccc(OC(=S)N3CCC(C)CC3)c2)cc1
O=C(O)c1ccccc1NS(=O)(=O)c1cccc(-n2sc3ccccc3c2=O)c1
O=C(NCC1CCCO1)c1ccc(OC2CCN(C(=O)C3CC3)CC2)cc1 (centres undefined)
O=C(O)c1cc(S(=O)(=O)O)cc(Nc2c3ccccc3nc3ccccc23)c1O
Cc1ccc(C)n1-c1ccc(N(C)C)cc1
COCCNC(=O)C(OC(=O)c1nsc(Cl)c1Cl)C(C)C (centres undefined)
CCCn1c(C2CCCN2c2nc(C)cs2)nc2cc(Cl)c(Cl)cc21 (centres undefined)
COc1ccc(NC(=O)NC2(C(=O)N3CCOCC3)CCCCC2)cc1
CCC(C)C1NC(=O)C(CCNCS(=O)(=O)O)NC(=O)C(NC(=O)C(CCNCS(=O)(=O)O)NC(=O)C(NC(=O)C(CCNCS(=O)(=O)O)NC(=O)CCCCC(C)C)C(C)O)CCNC(=O)C(C(C)O)NC(=O)C(CCNCS(=O)(=O)O)NC(=O)C(CCNCS(=O)(=O)O)NC(=O)C(C(C)CC)NC1=O (centres undefined) ({Heptanoyl(6-Me)}-[ξDab(CH2SO3H)]T[ξDab(CH2SO3H)][Dab][ξDab(CH2SO3H)]II[ξDab(CH2SO3H)][ξDab(CH2SO3H)]T; lactam 4-C; configuration not given here)
CCCn1c(=O)c(C(=O)Nc2ccccc2C(=O)OCC)c(O)c2ccccc21
O=C(NNCS(=O)(=O)O)c1ccncc1
O=C(O)/C(=C\c1ccc(F)cc1)c1ccc(-c2ccccc2)cc1
CCc1ccc(CNC(=O)CCS(=O)(=O)Cc2ccccc2F)cc1
CCOC(=O)N1CCN(CCC(=O)c2ccc(Br)cc2)CC1
O=C(Nc1nnc(-c2ccccc2SCc2ccccc2)s1)Nc1ccccc1F
COc1ccc2[nH]c(=O)c(CN(Cc3cccs3)C(=S)Nc3cccc(C)c3)cc2c1
C[N+]1(CCNC(=O)/C=N/O)CCCCC1
O=C(CSc1nc(O)cc(=O)n1-c1ccccc1)c1ccc(Br)cc1
COc1ccc(CNC(=O)C(c2ccc(O)cc2)N(Cc2ccco2)C(=O)c2snc(C(N)=O)c2N)cc1 (centres undefined)
O=C(NC(=S)Nc1nc(-c2ccc(Br)cc2)cs1)c1cccnc1
Fc1ccccc1C1c2cccn2CCN1C(=S)Nc1ccc(Br)cc1 (centres undefined)
Cc1c(F)cccc1NS(=O)(=O)c1ccc2c(c1)c(C)cc(=O)n2C
O=C(O)CCC(=O)Nc1ccc(SSc2ccc(NC(=O)CCC(=O)O)cc2)cc1
